Results: PMC7155171, “Probing the Open Global Health Chemical Diversity Library for Multistage-Active Starting Points for Next-Generation Antimalarials” (ACS Infectious Diseases, 2020)

Columns and labels:
[1] = system: P. berghei liver stage (PbLuc); design: species or system HepG2-A16-CD81; P. berghei luciferase sporozoite infection of hepatocytes, liver stage luminescence; conditions: inhibitor; for PbLuc primary screen (10uM): inhibition % (n=1): 48 h
[2] = system: HepG2-A16-CD81 hepatocytes; design: Uninfected hepatocyte viability, CellTiter-Glo luminescence; conditions: cytotoxicity primary screen, inhibitor

| Structure (SMILES) | PbLuc primary screen (10uM): inhibition % (n=1) [1] [%] | PbLuc primary screen (2uM): inhibition % (n=1) [1] [%] | HepG2 toxicity primary screen (10uM): inhibition % (n=1) [2] [%] |
| --- | --- | --- | --- |
| COc1cccc(C2=NN=CC2=C2NC(CN3CCCC3)=NO2)c1 [DDD01247208] | 34 | 45.82 | -23.2 |
| CCc1ccc(C(C)NC(=O)CCC2=NC(=C3N=CN=N3)NO2)cc1 (stereo not drawn) [DDD01068289] | 38.8 | -21.47 | -1.98 |
| CCc1c(C)nn2c(=O)cc(C3CCN(C(=O)C4CC4)C3)[nH]c12 (stereo not drawn) [DDD01057056] | 26.6 | 11.53 | 1.97 |
| O=C(CNC(=O)N1CCc2c([nH]c3ccc(Cl)cc23)C1)N1CCOCC1 [DDD01035668] | 18.2 | -2.915 | 8.32 |
| COCCC(=O)N1CCC(c2cc(=O)n(C)[nH]2)C1 (stereo not drawn) [DDD01060470] | 0.301 | 15.3 | -23.1 |
| CN(CCCc1ccccc1)C(=O)CCC1=NC(=C2N=CN=N2)NO1 [DDD01062165] | 22 | -4.851 | -44.845 |
| CCc1cc(=O)n2nc(C3CCCN3C(=O)c3ccccn3)cc2[nH]1 (stereo not drawn) [DDD01057178] | 18.85 | -15.38 | -0.805 |
| COc1cc(OC)c(-c2nc3c(C4CC4)[nH]n(C)c-3n2)cc1OC [DDD01244474] | 41.8 | -47.16 | -5.02 |
| COc1cc(F)ccc1-c1nc2c(C3CC3)[nH]n(C)c-2n1 [DDD01248843] | -24.9 | -27.89 | -1.72 |
| Cc1nsc(N2CCCN(CC(=O)N(C)C3CC3)CC2)n1 [DDD01066804] | 68.5 | -11.55 | -3.98 |
| Cc1cccc(C2N3CCC4(CC3)c3[nH]c5ccccc5c3CCN24)n1 (stereo not drawn) [DDD01058402] | -19.7 | 38.22 | 8.06 |
| Cc1[nH]c2cc(C3CCN(Cc4cccc(F)c4F)C3)nn2c(=O)c1C (stereo not drawn) [DDD01270135] | 90.4 | 18.8 | 0.333 |
| COc1cc2c(cc1-c1nc3c[nH]n(C(C)C(C)C)c-3n1)OCO2 (stereo not drawn) [DDD01255421] | 31.9 | 7.665 | 8.61 |
| Cc1[nH]n(C2CCS(=O)(=O)C2)c(=O)c1Cc1cccc(Cl)c1 (stereo not drawn) [DDD01026994] | 28.5 | 34.05 | -46.865 |
| Cc1nc(=O)cc(CCNC(=O)CC[C@@H]2CCCN3CCCC[C@H]23)[nH]1 [DDD01256003] | 44.8 | 42.6913 | 0.956 |
| CCc1cc(=O)n2nc(C3CCN(C(=O)c4ccncc4)CC3)cc2[nH]1 [DDD01057177] | 32.85 | -9.67 | 3.51 |
| COc1ccc(-c2c(C(C)C)nn3c(N)c(C#N)nnc23)cc1 [DDD01035184] | 53.1 | 9.631 | -12.2 |
| Cc1[nH]n(C2CCS(=O)(=O)C2)c(=O)c1Cc1ccc(Br)cc1 (stereo not drawn) [DDD01026979] | 43.4 | 14.54 | -41.615 |
| Clc1cccc(-c2cccc(N3CCC(NC4CCOCC4)CC3)c2)c1 [DDD01252000] | 84 | -46.68 | -4.24 |
| CCc1c(C)[nH]c2cc(C3CCN(CCc4ccccc4)C3)nn2c1=O (stereo not drawn) [DDD01060567] | 83.3 | 20.31 | -20.1 |

| Structure (SMILES) | PbLuc primary screen (10uM): inhibition % (n=1) [1] [%] | PbLuc primary screen (2uM): inhibition % (n=1) [1] [%] | HepG2 toxicity primary screen (10uM): inhibition % (n=1) [2] [%] |
| --- | --- | --- | --- |
| COCCCC(=O)N1CC(=O)Nc2cc(Br)ccc21 [DDD01075689] | -20.4 | 22.41 | 5.89 |
| CCC(=O)Nc1[nH]nc2c1c(C)nn2Cc1cccc(OC)c1 [DDD01063148] | -31 | 15.82 | -9.24 |
| Cc1ncc(CN2CCc3c([nH]c4cc(C5CC5)nn4c3=O)C2)n1C [DDD01058398] | 47.1 | 42.53 | 6.62 |
| Cc1ccc(S(=O)(=O)Cc2noc([C@@H]3C[C@@H](O)CN3C(C)C)n2)cc1 [DDD01025534] | 44.5 | 0.1961 | 0.317 |
| COc1cccc(Cn2nc(C)c3c(NC(=O)C(C)OC)[nH]nc32)c1 (stereo not drawn) [DDD01063202] | 39.7 | -10.78 | -2.03 |
| CCc1c(C)[nH]c2cc(C3CCN(Cc4ccccc4F)C3)nn2c1=O (stereo not drawn) [DDD01270117] | 85.9 | 29.7326 | 1.7 |
| Cc1nc(N2CCCC2)ncc1-c1cc(=O)n2ncnc2[nH]1 [DDD01038581] | 16.8 | 10.62 | 10.6 |
| CCc1nn(C)c(N)c1-c1ccc2c(c1)OCO2 [DDD01074639] | 53.6 | 37.53 | -45.08 |
| CCC(CO)N(Cc1cccnc1)C(=O)c1ccc(C(F)(F)F)[nH]c1=O (stereo not drawn) [DDD01253913] | -28.9 | 20.89 | -1.12 |
| Cc1ncc(CN2CCc3[nH]c4cc(C(C)(C)C)nn4c(=O)c3C2)n1C [DDD01058400] | -12.3 | 26.69 | 8.62 |
| Cc1cc(=O)n2nc(C3CCN(C(=O)c4ccccn4)CC3)cc2[nH]1 [DDD01057174] | 7.55 | -10.49 | -3.3635 |
| COCC(=O)Nc1[nH]nc2c1c(C)nn2Cc1cccc(OC)c1 [DDD01063147] | -14.8 | 27.76 | -11.7 |
| CC(NC(=O)CCC1=NC(=C2N=CN=N2)NO1)c1ccc(F)cc1F (stereo not drawn) [DDD01068293] | 33.4 | -26.534 | -2.05 |
| CCc1c(C)nn2c(=O)cc(C3CCN(C(=O)c4ccccn4)C3)[nH]c12 (stereo not drawn) [DDD01056906] | 44.95 | -16.2 | 6.7 |
| COc1ccc(-c2c(C)nn3c(N)c(C#N)nnc23)cc1 [DDD01035158] | 3.19 | -31.95 | -8.26 |
| Cc1[nH]c2cc(C3CCN(Cc4ccccc4F)C3)nn2c(=O)c1C (stereo not drawn) [DDD01060615] | 61.7 | 28.64 | 5.52 |
| CCc1nc(CN(C)C2CCN(CCn3cc(C#N)cn3)C2)no1 (stereo not drawn) [DDD01304196] | 41.4 | -38.96 | -6.12 |
| COc1ccc(F)cc1-c1nc2c(C3CC3)[nH]n(C)c-2n1 [DDD01250494] | -12.1 | -45.41 | -2.18 |
| CCc1nn2c(N)c(C#N)nnc2c1-c1ccc(OC)cc1 [DDD01035159] | 22.9 | 19.08 | -3.73 |
| Cn1nc(C2CCC2)c(-c2ccc3c(c2)OCO3)c1N [DDD01074643] | 64.7 | 14.0603 | -42.27 |
